# Laboratory results reported in ChEMBL document CHEMBL3988442, “University of Dundee, Small-Polar-MMV Screening Library” (2021).
# For some of these results: Potency and affinity values are given separately.
# What was measured:
# Design in all cases: scale not given: direction of the effect not stated beside the values
# [1] = target: Protein translocase subunit SecA (Escherichia coli (strain K12)) (UniProt P10408); assay: Assay to Identify E. coli SecA ATPase Inhibitors; assay type: functional; settings: 30 µM
# Protein translocase subunit SecA (Escherichia coli (strain K12)), sequence (P10408 whole entry): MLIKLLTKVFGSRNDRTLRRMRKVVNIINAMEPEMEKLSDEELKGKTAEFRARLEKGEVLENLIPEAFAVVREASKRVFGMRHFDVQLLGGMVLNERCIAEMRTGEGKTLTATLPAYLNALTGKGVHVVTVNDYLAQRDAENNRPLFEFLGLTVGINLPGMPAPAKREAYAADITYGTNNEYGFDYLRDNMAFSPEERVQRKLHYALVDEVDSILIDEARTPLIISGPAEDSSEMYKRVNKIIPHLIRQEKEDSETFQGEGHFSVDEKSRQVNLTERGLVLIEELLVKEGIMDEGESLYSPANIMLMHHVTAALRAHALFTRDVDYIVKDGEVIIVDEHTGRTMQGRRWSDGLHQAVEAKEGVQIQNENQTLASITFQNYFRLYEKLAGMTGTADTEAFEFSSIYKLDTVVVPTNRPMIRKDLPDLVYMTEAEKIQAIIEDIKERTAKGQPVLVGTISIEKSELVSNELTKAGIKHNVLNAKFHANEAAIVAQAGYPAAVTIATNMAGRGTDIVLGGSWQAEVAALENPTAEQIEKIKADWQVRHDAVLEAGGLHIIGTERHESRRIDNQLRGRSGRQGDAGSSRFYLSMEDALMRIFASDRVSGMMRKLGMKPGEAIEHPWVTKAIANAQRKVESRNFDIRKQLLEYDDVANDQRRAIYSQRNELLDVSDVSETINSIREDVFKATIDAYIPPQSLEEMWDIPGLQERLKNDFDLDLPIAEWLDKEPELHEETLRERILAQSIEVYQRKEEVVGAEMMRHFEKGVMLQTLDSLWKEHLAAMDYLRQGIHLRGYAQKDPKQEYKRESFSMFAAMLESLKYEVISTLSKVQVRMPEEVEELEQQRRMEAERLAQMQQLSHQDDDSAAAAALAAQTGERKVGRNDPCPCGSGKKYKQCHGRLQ
# [2] = target: T1, Ubiquitin-activating enzyme e1, putative (Leishmania donovani (strain BPK282A1)) (UniProt E9BSI1); assay: Leishmania donovani Ubiquitin Activating Enzyme (LdE1); assay type: functional; settings: 30 µM
# T1 sequence (whole entry): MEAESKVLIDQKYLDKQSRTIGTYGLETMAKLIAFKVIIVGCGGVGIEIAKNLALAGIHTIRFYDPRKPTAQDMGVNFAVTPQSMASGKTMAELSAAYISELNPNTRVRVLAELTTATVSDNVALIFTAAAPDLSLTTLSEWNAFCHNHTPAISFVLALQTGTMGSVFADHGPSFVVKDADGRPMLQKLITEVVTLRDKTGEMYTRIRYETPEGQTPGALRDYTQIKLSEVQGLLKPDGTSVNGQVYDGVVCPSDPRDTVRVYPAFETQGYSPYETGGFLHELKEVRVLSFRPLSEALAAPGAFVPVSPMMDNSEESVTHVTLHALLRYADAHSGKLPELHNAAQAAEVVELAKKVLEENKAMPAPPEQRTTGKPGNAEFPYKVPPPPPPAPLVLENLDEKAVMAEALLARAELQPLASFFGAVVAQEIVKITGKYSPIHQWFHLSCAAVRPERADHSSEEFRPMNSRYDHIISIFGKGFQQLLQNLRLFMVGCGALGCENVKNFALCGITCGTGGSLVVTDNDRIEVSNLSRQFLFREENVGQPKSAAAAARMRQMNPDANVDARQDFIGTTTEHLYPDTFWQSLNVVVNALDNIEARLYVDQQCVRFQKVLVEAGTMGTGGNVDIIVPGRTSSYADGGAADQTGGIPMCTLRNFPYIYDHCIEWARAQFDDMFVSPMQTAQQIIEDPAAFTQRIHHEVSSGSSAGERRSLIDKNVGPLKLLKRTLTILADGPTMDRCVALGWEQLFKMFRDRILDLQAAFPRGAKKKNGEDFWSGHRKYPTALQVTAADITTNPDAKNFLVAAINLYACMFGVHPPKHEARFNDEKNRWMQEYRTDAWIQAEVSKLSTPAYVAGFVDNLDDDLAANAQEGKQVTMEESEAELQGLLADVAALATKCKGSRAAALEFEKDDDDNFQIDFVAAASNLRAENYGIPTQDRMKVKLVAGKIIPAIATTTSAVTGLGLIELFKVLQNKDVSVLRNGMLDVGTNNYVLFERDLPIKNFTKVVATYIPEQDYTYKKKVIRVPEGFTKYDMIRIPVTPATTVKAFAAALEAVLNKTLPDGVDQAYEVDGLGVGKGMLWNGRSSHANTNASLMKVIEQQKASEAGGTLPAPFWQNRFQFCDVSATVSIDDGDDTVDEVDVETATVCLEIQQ
# [3] = target: AMP-activated protein kinase, AMPK (Homo sapiens) (UniProt P54646+O43741+P54619+Q9UGJ0+Q9Y478+Q13131+Q9UGI9); assay: AMP-dependent Kinase enzyme assay. An in vitro enzyme assay that detects ADP turnover that is directly proportional to AMPK activity. This uses naive AMPK that is activated during the assay with MK-8722; assay type: functional; settings: 30 µM
# [4] = target: Sialic acid-binding Ig-like lectin 9 (Homo sapiens) (UniProt Q9Y336); assay: Hs-Siglec9 ALPHAscreen SOP 20170721; settings: 10 µM
# Sialic acid-binding Ig-like lectin 9 (Homo sapiens), sequence (Q9Y336 whole entry): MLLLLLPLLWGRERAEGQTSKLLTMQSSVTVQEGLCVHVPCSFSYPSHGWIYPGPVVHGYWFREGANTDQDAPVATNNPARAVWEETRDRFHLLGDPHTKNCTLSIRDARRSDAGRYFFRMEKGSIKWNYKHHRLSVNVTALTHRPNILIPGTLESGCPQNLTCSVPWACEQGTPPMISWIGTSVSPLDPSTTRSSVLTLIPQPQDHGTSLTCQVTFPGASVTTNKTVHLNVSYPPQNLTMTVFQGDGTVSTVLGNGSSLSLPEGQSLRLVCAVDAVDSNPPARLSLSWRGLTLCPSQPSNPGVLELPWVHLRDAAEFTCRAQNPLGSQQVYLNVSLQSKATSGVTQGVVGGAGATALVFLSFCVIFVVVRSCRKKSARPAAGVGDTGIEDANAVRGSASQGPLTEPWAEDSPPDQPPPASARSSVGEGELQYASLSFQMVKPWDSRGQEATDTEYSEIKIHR
# Trypanosoma cruzi = assay: Trypanosoma cruzi phosphomannomutase and mannose-1-phosphate guanylyltransferase assay; assay type: functional; settings: 10 µM
# [5] = target: T2, Arginase-2, mitochondrial (Homo sapiens) (UniProt P78540); assay: in vitro enzyme assay to detect the production of urea directly proportional to the activity of Arginase II; assay type: functional; settings: 33.3 µM; further: in the data most compounds retested in dose-response had high values
# T2 sequence (whole entry): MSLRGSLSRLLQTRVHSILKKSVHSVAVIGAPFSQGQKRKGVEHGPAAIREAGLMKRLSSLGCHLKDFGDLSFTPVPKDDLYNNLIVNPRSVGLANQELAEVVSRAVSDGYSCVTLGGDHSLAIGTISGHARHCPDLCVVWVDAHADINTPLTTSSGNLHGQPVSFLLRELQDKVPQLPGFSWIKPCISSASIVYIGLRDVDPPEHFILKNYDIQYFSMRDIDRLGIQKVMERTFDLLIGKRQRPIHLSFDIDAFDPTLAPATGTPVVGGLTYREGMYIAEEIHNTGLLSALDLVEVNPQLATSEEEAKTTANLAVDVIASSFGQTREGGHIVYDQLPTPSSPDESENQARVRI
# [6] = target: T3, Proteasome subunit beta (Trypanosoma cruzi) (UniProt O96673); assay: Trypanosoma cruzi proteasome chymotrypsin-like activity (TcProtChymo) assay.; further: in the data most compounds retested in dose-response had high values; assay type: functional; settings: 9.37 µM
# T3 sequence (whole entry): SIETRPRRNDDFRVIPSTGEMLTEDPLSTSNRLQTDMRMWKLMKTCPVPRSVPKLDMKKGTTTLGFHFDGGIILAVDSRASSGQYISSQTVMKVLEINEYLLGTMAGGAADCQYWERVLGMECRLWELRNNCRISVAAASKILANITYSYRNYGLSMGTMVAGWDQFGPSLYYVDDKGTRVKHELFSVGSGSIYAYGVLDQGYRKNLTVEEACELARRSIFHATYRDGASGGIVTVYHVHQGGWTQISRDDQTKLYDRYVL
# Homo sapiens = species: Homo sapiens; assay: To identify inhibition of the IFN signalling (Jak-Stat) pathway via expression of an eGFP reporter gene under the control of an IFN-stimulated response element (ISRE) containing MxA promoter.; assay type: functional; settings: 30 µM
# [7] = target: T4, Tyrosyl-tRNA synthetase, putative (Trypanosoma cruzi (strain CL Brener)) (UniProt Q4DSP6); assay: Trypanosoma cruzi tyrosyl tRNA synthetase (TcYRS) _High Tyrosine SOP; assay type: functional; settings: 30 µM; further: in the data most compounds retested in dose-response had high values
# T4 sequence (whole entry): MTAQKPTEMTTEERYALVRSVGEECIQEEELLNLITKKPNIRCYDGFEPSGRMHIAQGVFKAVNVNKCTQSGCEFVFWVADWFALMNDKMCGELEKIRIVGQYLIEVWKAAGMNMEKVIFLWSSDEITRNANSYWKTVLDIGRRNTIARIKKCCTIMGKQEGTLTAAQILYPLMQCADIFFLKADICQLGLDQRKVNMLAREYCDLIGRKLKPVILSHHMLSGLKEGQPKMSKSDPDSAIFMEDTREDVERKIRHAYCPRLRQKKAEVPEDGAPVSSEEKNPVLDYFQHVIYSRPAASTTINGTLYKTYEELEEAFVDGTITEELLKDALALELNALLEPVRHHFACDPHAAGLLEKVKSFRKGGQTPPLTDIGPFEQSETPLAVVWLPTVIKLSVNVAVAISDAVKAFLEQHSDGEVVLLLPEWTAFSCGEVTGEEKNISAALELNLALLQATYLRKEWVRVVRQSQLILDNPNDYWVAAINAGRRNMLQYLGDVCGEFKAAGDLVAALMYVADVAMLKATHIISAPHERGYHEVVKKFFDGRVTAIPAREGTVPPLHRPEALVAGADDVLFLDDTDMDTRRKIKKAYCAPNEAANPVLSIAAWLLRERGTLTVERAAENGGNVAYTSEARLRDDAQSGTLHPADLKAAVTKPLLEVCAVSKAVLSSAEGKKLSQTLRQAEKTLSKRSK
# [8] = target: T4, Tyrosyl-tRNA synthetase, putative (Trypanosoma cruzi (strain CL Brener)); assay: Trypanosoma cruzi tyrosyl tRNA synthetase (TcYRS) SOP; assay type: functional; settings: 30 µM
# [9] = target: Chromo domain-containing protein 1 (Saccharomyces cerevisiae (strain ATCC 204508 / S288c) (Baker's yeast)) (UniProt P32657); assay: ScCHD-1 Enzyme Inhibition Assay; assay type: functional; settings: 30 µM; further: in the data most compounds retested in dose-response had high values
# Chromo domain-containing protein 1 (Saccharomyces cerevisiae (strain ATCC 204508 / S288c) (Baker's yeast)), sequence (P32657 whole entry, the tested form may be a part): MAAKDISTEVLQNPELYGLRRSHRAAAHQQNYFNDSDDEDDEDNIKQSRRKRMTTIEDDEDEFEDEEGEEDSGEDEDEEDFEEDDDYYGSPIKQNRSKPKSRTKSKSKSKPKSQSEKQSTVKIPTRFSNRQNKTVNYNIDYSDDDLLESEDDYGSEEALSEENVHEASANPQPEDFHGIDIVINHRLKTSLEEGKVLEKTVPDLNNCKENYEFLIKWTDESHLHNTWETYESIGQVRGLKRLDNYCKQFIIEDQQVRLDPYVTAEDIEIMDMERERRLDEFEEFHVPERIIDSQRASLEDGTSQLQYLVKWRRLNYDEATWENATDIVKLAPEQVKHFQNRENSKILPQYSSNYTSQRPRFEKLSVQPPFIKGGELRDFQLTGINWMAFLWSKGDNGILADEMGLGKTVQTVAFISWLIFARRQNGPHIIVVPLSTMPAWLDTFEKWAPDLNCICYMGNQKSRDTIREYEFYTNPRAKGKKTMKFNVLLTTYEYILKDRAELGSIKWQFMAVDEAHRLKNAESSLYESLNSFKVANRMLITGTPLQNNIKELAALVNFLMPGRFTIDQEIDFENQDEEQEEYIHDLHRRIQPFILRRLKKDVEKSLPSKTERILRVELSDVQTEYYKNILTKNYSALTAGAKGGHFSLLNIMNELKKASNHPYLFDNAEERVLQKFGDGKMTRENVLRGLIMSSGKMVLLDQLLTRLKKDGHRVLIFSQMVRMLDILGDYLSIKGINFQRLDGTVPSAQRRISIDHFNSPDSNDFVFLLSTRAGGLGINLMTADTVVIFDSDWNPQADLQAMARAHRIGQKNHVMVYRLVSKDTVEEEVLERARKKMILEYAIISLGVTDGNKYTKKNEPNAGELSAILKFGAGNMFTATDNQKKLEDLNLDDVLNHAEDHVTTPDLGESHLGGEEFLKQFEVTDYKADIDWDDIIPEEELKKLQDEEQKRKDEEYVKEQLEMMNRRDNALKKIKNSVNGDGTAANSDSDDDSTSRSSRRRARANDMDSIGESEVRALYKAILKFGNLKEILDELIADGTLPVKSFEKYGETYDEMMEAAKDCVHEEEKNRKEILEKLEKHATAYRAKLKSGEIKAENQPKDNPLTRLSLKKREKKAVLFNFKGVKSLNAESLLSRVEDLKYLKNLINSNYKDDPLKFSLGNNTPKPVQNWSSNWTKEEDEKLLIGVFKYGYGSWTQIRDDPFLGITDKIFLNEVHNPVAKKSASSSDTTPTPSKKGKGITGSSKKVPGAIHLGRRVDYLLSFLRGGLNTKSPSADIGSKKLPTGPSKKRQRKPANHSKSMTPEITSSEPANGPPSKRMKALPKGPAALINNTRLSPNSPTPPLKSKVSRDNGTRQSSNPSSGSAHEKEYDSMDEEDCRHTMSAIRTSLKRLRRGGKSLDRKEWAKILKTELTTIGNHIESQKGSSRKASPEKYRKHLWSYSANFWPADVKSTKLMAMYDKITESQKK
Structure (SMILES),Percent Effect [1],Percent Effect [2],Percent Effect [3],Percent Effect [4],Percent Effect (Trypanosoma cruzi),Percent Effect [5],Percent Effect [6],Percent Effect (Homo sapiens),Percent Effect [7],Percent Effect [8],Percent Effect [9]
O=C(c1cncc(N2CCC(O)(CO)CC2)n1)N1CCCC1,-4.63%,5.33%,-3.65%,8.86%,6.72%,0%,16.9%,-11.2%,9.29%,18.5%,-7.99%
CNC(=O)N1CC[C@H]2N(C)CC[C@@]2(C(=O)Nc2ccccc2)CC1,-3.9%,5.41%,-2.05%,1.61%,5.08%,4.17%,2.45%,11.5%,1.98%,6.1%,-1.69%
CC(=O)c1ccc(N2CCC(CO)(CCOc3ccccc3)CC2)nc1,-4.34%,0%,3.88%,4.67%,-3.05%,20.7%,9.48%,20.6%,3.23%,8.64%,1.85%
Cc1nonc1C(=O)N1CCCC(c2ncncc2-c2ccncc2)C1 (stereo not drawn),-5.71%,8%,11.1%,2.77%,-0.591%,0.699%,3.08%,-1.27%,5.32%,8.97%,-4.88%
Cc1cc(CN2CCN(C(C)c3nc(C4CC4)no3)CC2)no1 (stereo not drawn),1.42%,8.86%,-5.67%,-3.17%,-1.33%,4.52%,13.4%,28.4%,-1.04%,5.06%,-25.2%
COCCN1CCC(CNC(=O)C2(c3cc(C)cc(C)c3)CCC2)C1 (stereo not drawn),-8.07%,0%,-6.3%,-4.59%,-1.77%,2.88%,-4.82%,-6.37%,2.46%,1.24%,2.35%
COc1cc(N2CC[C@H](O)[C@@H]2Cc2cnn(C)c2)ncn1,-0.518%,10.8%,1.19%,-5.15%,-3.62%,8.6%,19.2%,-8.64%,3.24%,10.3%,-2.09%
Cc1cc(CN2CCN(C(=O)c3sccc3C3CC3)CC2)on1,-1.18%,10.4%,2.54%,-6.72%,-7.35%,1.05%,9.62%,18.1%,4.76%,18.8%,-15.4%
